This is part of a sample that, as a whole, favours compounds with a hit. Of some 79,000 tested, about 15% had one in any assay. Values without a mark were called inactive. Active and inactive are the calls of the source. Rule as the data show it: active = growth inhibition above about 70%; inactive = the rest.
Legend:
[1] = NCI Yeast Anticancer Drug Screen. Data for the rad50 strain (AID 155);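 also: 0% = growth of vehicle-only cultures of the same strain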; conditions: S. cerevisiae rad50 strain growth inhibition; at 50.0 µM; active compounds read high
In short: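 Relative growth inhibition (compound vs vehicle) was measured in yeast with a defined repair-gene alteration.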

[2] = NCI Yeast Anticancer Drug Screen. Data for the mec2-1 strain (AID 157); conditions: S. cerevisiae mec2-1 strain, at 50.0 µM, active compounds read high
In short: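 Readout is yeast growth inhibition, normalised to vehicle-treated controls, in the mec2-1 strain exposed to compound.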

[3] = NCI Yeast Anticancer Drug Screen. Data for the sgs1 mgt1 strain (AID 161);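 also: 0% = growth of cultures given vehicle only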; conditions: S. cerevisiae sgs1 mgt1 strain, at 50.0 µM, active compounds read high
In short: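 Percent growth inhibition was derived by comparing compound-exposed mutant yeast with vehicle-exposed cultures. The strain carries alterations in DNA damage repair.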

[4] = NCI Yeast Anticancer Drug Screen. Data for the cln2 rad14 strain (AID 165);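 also: 0% = growth equal to vehicle treated cultures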; conditions: S. cerevisiae cln2 rad14 strain, at 50.0 µM, active compounds read high
In short: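 Relative to vehicle controls, growth inhibition of compound-treated cln2 rad14 yeast was recorded.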

[5] = NCI Yeast Anticancer Drug Screen. Data for the bub3 strain (AID 167); conditions: S. cerevisiae bub3 mutant strain, at 50.0 µM, active compounds read high
In short: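 Screening used yeast with an engineered genetic alteration affecting cell cycle control. Compound-exposed cultures were compared with vehicle cultures, and reduced growth was taken as inhibition.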

[6] = NCI Yeast Anticancer Drug Screen. Data for the mlh1 rad18 strain (AID 175); conditions: S. cerevisiae mlh1 rad18 strain growth inhibition; at 50.0 µM; active compounds read high
In short: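 Test agents were incubated with a yeast strain of defined genotype (DNA damage repair defect). Inhibition of growth was derived by comparison with vehicle-exposed cultures.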

SMILES | growth inhibition [1] | growth inhibition [2] | growth inhibition [3] | growth inhibition [4] | growth inhibition [5] | growth inhibition [6]
O=C1OCCN1N1C(=O)CC2(CCN(Cc3ccccc3)CC2)C1=O | -10.8% | 3% | -0.95% | 1.15% | 0.25% | -17.8%
CCCC(O)(Cc1ccccc1)c1ccccc1 (centres undefined) | -39% | -25.5% | -15.2% | -3.45% | -15.2% | -14%
O=[N+]([O-])c1cc(C(F)(F)F)ccc1F | -16% | -15.2% | -2.3% | -25.8% | -12.4% | -0.15%
O=C1c2cccc([N+](=O)[O-])c2C(=O)c2cccc(Cl)c21 | 29.2% | 9.35% | -4.15% | -17.9% | 32.5% | 42.9%
C=C(C)[C@@H]1CC[C@@H](C)C[C@H]1O | 9% | -11.8% | -1.55% | 13.8% | 9.95% | -1.65%
CN(C)CCC(=O)C(=Cc1ccc(O)cc1)C(=O)CCN(C)C | -35.2% | -38.1% | -2.4% | -3.5% | 7.1% | -39.5%
CN1CCC(=C2c3ccccc3CC(O)c3sccc32)CC1 (centres undefined) | 24.2% | 5.7% | -16.6% | 3.5% | 9.2% | 39%
O=C1c2ccccc2C(=O)N1NC1=NCCN1 | -12.6% | -13.3% | -13.1% | 11.8% | 5.5% | -1.8%
C=C[C@@]1(C)CC(=O)[C@]2(O)[C@@]3(C)[C@@H](O)CCC(C)(C)[C@@H]3[C@H](O)[C@@H](OC(C)=O)[C@@]2(C)O1 | 0.2% | -4.4% | -5.75% | 9.2% | -4.15% | -68%
CCCCCCCCCCCCCCCCCCC1=C(O)C(=O)C=C(OC)C1=O | 18.2% | -6.5% | -3.05% | -2.4% | 4.4% | 8.75%
CCCCS(=O)(=O)c1ccc(Cl)cc1 | -2.65% | -13.9% | -4.45% | -16% | -3.9% | 21.9%
CCOC1C=CCCC1 (centres undefined) | -1.75% | 23.6% | -6.35% | 9.4% | 14.8% | -14%
Cn1cnc(N)c1C(N)=S | 4.65% | 7.5% | -8.6% | -8.55% | 7.9% | 1.1%
COc1cc(C)c(C(=O)c2ccccc2NS(=O)(=O)c2ccc(C)cc2)cc1OC | 7.6% | -0.7% | -1.5% | 22.6% | -2.95% | 9.1%
NC(=O)c1ccccc1Sc1ccccc1C(N)=O | -4.6% | 2.35% | 5.4% | 2.45% | 1.65% | 0.6%
CSc1nnn(C(C)(C)C)n1 | 5.35% | 6% | -3.5% | -15.9% | -8.75% | 8.8%
CC(=O)NNc1nc(C)c(C(=O)/C=C/c2ccc(Cl)cc2)s1 | 44.2% | 12.7% | 21.7% | 27.4% | 19% | 30.2%
O=c1[nH]cc(F)c(=O)n1-c1ccco1 | 42.6% | 67.5% | 79.8% (active) | -0.55% | 52.2% | 34.9%
O=C1C2C3(CCl)C1C23CCl (centres undefined) | 23.9% | 46.6% | 37.6% | 10.4% | 18.2% | 40.6%
CN1CCc2c1nc(-c1ccccc1)c1c2N(C)CC1 | 2.2% | -11% | -6.4% | 9.65% | -18.2% | -1.5%

SMILES | growth inhibition [1] | growth inhibition [2] | growth inhibition [3] | growth inhibition [4] | growth inhibition [5] | growth inhibition [6]
CC1(O)C=CC2CCC1C2O (centres undefined) | 11.9% | -2.55% | 10% | 19.2% | 0.15% | 19.6%
C[C@@]1(N2C(=O)OC(c3ccccc3)C2=O)C(=O)N2CCS[C@@]21c1ccccc1 (some centres undefined) | 4.2% | 2.6% | 11.8% | 11.3% | 5.85% | 1.25%
N#Cc1ccc(Oc2ccc(C#N)cc2)cc1 | 12.2% | -19.6% | -8.45% | 18.4% | -0.4% | -1.1%
Nc1ccc(N=Nc2ccc(C(=O)O)cc2)cc1 | -32.9% | -48% | 18.1% | 3% | -26.4% | -7.6%
O=C1NC(=O)C(CN2C(=O)/C(=C/c3cccc(O)c3)SC2=S)C(=O)N1 | -55.2% | -20.8% | -29.7% | -20.6% | -20.4% | -71.8%
CC1(C)CC(C(N)=O)C(=O)O1 (centres undefined) | -17.4% | -4.15% | -21.6% | -25.9% | 5.1% | -2.4%
O=[N+]([O-])c1ccccc1S(=O)c1ccccc1 (centres undefined) | -1.65% | -0.15% | -4.3% | 11.2% | -6.5% | -6.25%
COc1cc(NC(=O)CC(C)=O)cc(OC)c1 | -4% | -5% | -10% | 3.2% | -18.4% | -2.5%
CCc1c(C)nc2cc(-c3cc(C)n4c(=O)c(CC)c(C)nc4c3)cc(C)n2c1=O | 1.6% | 9.95% | -12.7% | 1.2% | 3.2% | 3.95%
c1ccc(OC23CC4CC(CC(C4)C2)C3)cc1 | -9.45% | -5% | -5.2% | 42.8% | -18.8% | -21.6%
N#Cc1ccc(Nc2cnc3ccc(N)cc3n2)cc1 | -41.2% | -37.6% | -43.8% | -25.4% | -25.4% | -54.1%
O=C1CCCN(Cc2ccccc2)C1 | -4.2% | -25.2% | 0.35% | 1.2% | -0.4% | 9.45%
Cc1ccc(S(=O)(=O)OC/C(=C(/c2ccccc2)c2ccc(Cl)cc2)c2ccccc2)cc1 | 96.8% (active) | 97.5% (active) | 95.8% (active) | 87.3% (active) | 95.3% (active) | 96.6% (active)
Cc1ccc(CNC(=S)Nc2ccc(F)cc2)c(C)c1 | -7.6% | 30.1% | 30.4% | -24.7% | 46.1% | 27.4%
O=S1C=Cc2ccccc21 (centres undefined) | 9.8% | 20.6% | 13.1% | 5.8% | -0.7% | 7.1%
Cc1cc2c(cc1C=O)C(C)(C)CCC2 | 9.75% | 0.85% | -6.85% | -32.2% | 2.85% | 26.2%
CC(=O)Nc1ccc(Sc2ccc(NC(C)=O)cc2O)c(O)c1 | 34.1% | 17% | 32% | -31.4% | 14.7% | 41.9%
CC(C)NC(=O)N(C(=O)C(F)(F)F)C(C)C | -0.95% | 7.45% | -4.6% | -41% | 2.1% | 7.5%
O=C(O)CS(=O)(=O)Cc1ccccc1 | -12.7% | -9.85% | -9.25% | -60.6% | -7.9% | -6.5%
